High-throughput results (PubChem BioAssay)
This is a sample that favours compounds with a hit; in the whole collection about 0.54% have one here.
TcdB inh = blocks C. difficile toxin B glycohydrolase activity | 350,000 compounds, 0.24% hits | inhibition, % at 9.99 µM | TcdB glycohydrolase enzymatic assay, plate reader; in the data active = inhibition above about 10%
Mtb BioA inh = blocks M. tuberculosis BioA enzyme activity | purified M. tuberculosis BioA enzyme, plate reader | inhibition, % at 9.99 µM | 360,000 compounds, 0.096% hits | AID 602481; in the data active = inhibition above about 40%
Vc quorum ag-1 = induces V. cholerae light production without autoinducers | V. cholerae BH1578 lux reporter, luminescence, 6 h | activation, % at 18.7 µM | 350,000 compounds, 0.16% hits | AID 588436; in the data active = activation mostly above about 9.7%, no sharp cut-off
FadD28 binding = blocks FadD28 binding to the bisubstrate probe | fluorescence polarization | inhibition, % at 12.5 µM | 360,000 compounds, 0.22% hits; in the data active = inhibition above about 8.5%, passing the limit was not always enough
Vc quorum ag-2 = induces V. cholerae light production without autoinducers. activation, % at 50 µM. V. cholerae BH1578 lux reporter, luminescence, 6 h. shares compounds with Vc quorum ag-1. AID 602243. 620 tested, under 10 active; call rule not given here
Active calls of the source: *; i = inactive; · = not tested or not shown.

SMILES	TcdB inh	Mtb BioA inh	Vc quorum ag-1	FadD28 binding	Vc quorum ag-2
COCC#Cc1cnc2c(c1)C(=O)N([C@@H](C)CO)C[C@H](C)[C@H](CN(C)Cc1ccc(F)cc1)O2	0.6	2.9	·	·	·
C[C@@H]1CN([C@H](C)CO)C(=O)c2cc(C3=CCCCC3)cnc2O[C@H]1CN(C)C(=O)c1ccncc1	-0.3	-2.7	·	·	·
Cc1noc(C)c1NC(=O)N(C)C[C@@H]1Oc2c(NS(=O)(=O)c3ccc(Cl)cc3)cccc2C(=O)N([C@@H](C)CO)C[C@@H]1C	0.7	1.0	·	·	·
COC(=O)C1CCN(C(=O)CN(C)Cc2ccc(C(C)(C)C)cc2)CC1	-1.4	0.1	40.9*	-0.3	11.2
CCOC(=O)c1ccc(N2C(=O)c3n[nH]c(C)c3C2c2ccc(OC)cc2)cc1 (configuration not stated)	·	18.1	-0.3	-8.0	·
O=C(O)/C=C/c1ccc([N+](=O)[O-])o1	-0.6	·	-0.4	-0.3	·
CCC(=O)c1coc2ccc(O)cc12	·	-0.3	25.0*	-4.8	0.4
COc1ccc(CNC(=O)COc2ccc(F)cc2)cc1	1.6	-0.7	-0.3	-3.8	·
Cc1ccc(S(=O)(=O)N2Cc3ccccc3CC2C(=O)Nc2ccc3c(c2)OCO3)cc1 (configuration not stated)	·	0.2	3.2	-3.9	1.6
COc1ccc(CCNC(=O)C(=O)NCC2CCCN2S(=O)(=O)c2ccc(OC)cc2)cc1 (configuration not stated)	-0.2	-1.2	28.6*	-5.5	0.1
O=C(c1cc(-c2ccc3c(c2)OCO3)on1)N1CCN(c2ccc(F)cc2)CC1	·	-1.5	12.5	0.5	0.2
O=C(COC(=O)c1ccc(Br)cc1)NC1CCCC1	-3.9	-0.3	131.4*	0.5	58.0
C[C@@H]1CN([C@H](C)CO)C(=O)c2cccc(N(C)C)c2O[C@@H]1CN(C)C(=O)NC1CCCCC1	-1.5	-0.9	·	·	·
C[C@H](CO)N1C[C@H](C)[C@@H](CN(C)S(=O)(=O)c2ccccc2)Oc2c(NC(=O)Nc3ccc4c(c3)OCO4)cccc2C1=O	0.3	0.6	109.2*	0.3	10.6
COc1cc(-c2cc(=O)c3ccc(O)cc3o2)cc(OC)c1OC	-0.6	-0.2	-0.3	-2.8	·
COc1cccc(OCC(=O)NC2CCCCC2)c1	-0.3	·	36.9*	-3.0	39.2
COc1cccc(-c2cc3onc(-c4ccccc4)c3c(=O)n2C)c1	1.7	0.1	-0.3	-3.1	·
CO[C@H]1CN(C)C(=O)c2cc(NS(C)(=O)=O)ccc2OC[C@H](C)N(CC2CCCCC2)C[C@H]1C	0.2	1.3	·	·	·
COc1ccc(NC(=O)C(=O)NCC2CCCN2S(=O)(=O)c2ccc(C)cc2)cc1 (configuration not stated)	2.4	-0.7	14.3	-0.2	-0.2
CC(C)Cn1c(CN2CCN(C)C(CCO)C2)nc2ccccc21 (configuration not stated)	0.6	-2.1	72.0*	0.5	-0.1
CCN(C[C@@H]1N[C@@H](CO)[C@H]1c1ccc(-c2ccccc2)cc1)C(=O)COC	-1.4	5.2	·	·	·
CC(=O)c1ccc(Oc2cc(C)nc(NCc3ccccc3)n2)cc1	·	7.2	25.0*	0.4	0.5
C[C@@H]1CN([C@H](C)CO)C(=O)c2cc(NC(=O)c3ccncc3)ccc2O[C@@H](C)CCCCO[C@@H]1CN(C)S(=O)(=O)c1ccc(Cl)cc1	-0.5	0.9	·	·	·
O=[N+]([O-])c1ccc(NCCN2CCOCC2)c([N+](=O)[O-])c1	0.9	1.4	33.2*	-3.0	1.2
Cc1cccc(NC(=O)CS(=O)(=O)c2cn(C)c3ccccc23)c1C	·	-4.3	16.7*	0.2	0.3
SMILES	TcdB inh	Mtb BioA inh	Vc quorum ag-1	FadD28 binding	Vc quorum ag-2
O=C(c1ccncc1)N1CC[C@@H]2[C@@H](CO)Nc3ccc(-c4ccccc4)cc3[C@@H]21	7.5	10.0	·	·	·
Cc1ccc(CN2C(=O)CCC2C(=O)NCCN(CC(C)C)CC(C)C)cc1 (configuration not stated)	·	·	12.5	-4.4	0.2
CCc1nnc(NC(=O)C2CC(=O)N(c3ccc(C)cc3)C2)s1 (configuration not stated)	·	-1.5	12.5	-1.9	0.2
OCC[C@@H]1C[C@@H](O)[C@H](O)[C@@]2(Cc3ccccc3CO2)O1	0.3	-0.6	i	-0.1	·
CC1(NC(=O)C23CC4CC(CC(C4)C2)C3)CCS(=O)(=O)C1 (configuration not stated)	·	0.9	16.7*	-2.3	0.0
Cc1ccc(C)c(N2CCN(C(c3ccc(N(C)C)cc3)c3nnnn3C(C)(C)C)CC2)c1 (configuration not stated)	·	0.0	37.6*	0.5	0.0
CC(=O)Nc1ccc(NC(=O)c2ccccc2C)cc1	1.2	-1.5	257.1*	1.2	-0.2
CC(=O)Nc1nonc1NC(C)=O	·	0.4	25.8*	-1.5	0.6
COc1ccc(C)c2sc(N3CCCC3)nc12	·	1.0	27.8*	-1.4	1.1
C[C@H]1CN([C@@H](C)CO)C(=O)c2cc(NS(C)(=O)=O)ccc2O[C@@H]1CN(C)C(=O)Nc1ccc(C(F)(F)F)cc1	2.1	1.2	·	·	·
CCCC(O)C#Cc1cnc2c(c1)C(=O)N([C@H](C)CO)C[C@H](C)[C@H](CN(C)Cc1ccc3c(c1)OCO3)O2 (some centres not stated)	-0.7	5.4	·	·	·
NS(=O)(=O)c1cc(C(=O)OCC(=O)NC2CCCCCCC2)ccc1Cl	0.8	4.7	14.3	-4.0	-0.1
COc1ccccc1NS(=O)(=O)c1cccc(NC(=S)NCCN2CCOCC2)c1	0.8	·	-0.2	0.2	·
Cc1cc(Nc2c(C)n(C)n(-c3ccccc3)c2=O)c2ccccc2n1	1.1	·	i	0.8	·
C[C@@H]1CN([C@H](C)CO)C(=O)c2cc(NC(=O)CCC(F)(F)F)ccc2O[C@@H](C)CCCCO[C@@H]1CN(C)C(=O)CCC(F)(F)F	0.5	-0.2	·	·	·
Cc1cc(C(C)(C)C)oc1C(=O)OCC(=O)NC1CCCCC1	-1.6	·	145.3*	-0.8	25.6
COCC(=O)N1[C@H](CO)[C@@H]2c3ccccc3N(C(=O)Nc3ccccc3F)C[C@@H]21	-0.6	1.6	·	·	·
O=C(CCN1C(=O)c2ccccc2C1=O)N1CCN(C2c3ccccc3-c3ccccc32)CC1	·	-0.2	13.3	-3.9	2.4
Cc1ccc(S(=O)(=O)N[C@@H]2CC[C@@H](CCNC(=O)C3CCC3)O[C@H]2CO)cc1	-0.9	0.0	·	·	·
COc1ccc(OCc2nnc3n2N=C(c2ccc(OC)cc2)CS3)cc1	-3.9	5.1	27.0	-3.8	3.4
Cc1cccc(-c2cc3nc4c(c(N5CCC6(CC5)OCCO6)n3n2)CCCC4)c1	0.8	-0.3	1.4	-0.2	-0.1
COc1ccc(Cc2nnc(NC(=O)C3CC(=O)N(c4ccccc4C)C3)s2)cc1OC (configuration not stated)	-0.7	0.5	9.3	-1.4	0.8
CN(C)CC1CC/C(=C\c2ccc(O)cc2)C1=O (configuration not stated)	4.4	·	i	-5.1	·
Cc1ccc(CN2C(=O)CCC2C(=O)NCc2ccc(F)cc2)cc1 (configuration not stated)	·	·	-0.8	-1.8	·
